Source: PubChem
Pemphigus Ab inh: blocks pemphigus antibody binding to human desmoglein-3 | DSG3-coupled beads, scFv-anti-DSG3-GFP binding, flow cytometry; active compounds read low | 0.48% of 310,000 active | P32926 | binding (percent of control), % at 10 µM;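 active = binding more than 3 SD below its plate's average and above zero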;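 also: hits lower antibody fragment binding to DSG3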
AGP1-GFP MLPCN: yeast TOR pathway AGP1-GFP modulation; S. cerevisiae AGP1-GFP multiplex flow cytometry, 3 h; GFP as percent of DMSO wells; GFP response vs DMSO, % at 10 µM; 0.02% of 320,000 active;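 active = GFP response relative to DMSO above a set limit, near screen average plus 3 SD, cut at about 150% in these data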;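 also: median GFP channel fluorescence of the gated AGP1 strain per well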
LAP4 TOR yeast: yeast TOR pathway LAP4-GFP modulation; 0.34% of 320,000 active; GFP response vs DMSO, % at 10 µM; S. cerevisiae LAP4-GFP multiplex, flow cytometry GFP, 3 h; median GFP as percent of DMSO wells; AID 2023;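 active = GFP response vs DMSO above a set limit, about the screen mean plus 3 SD, cut at about 150% in these data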
MEP2 TOR yeast: modulators of TOR pathway MEP2-GFP in S. cerevisiae. S. cerevisiae MEP2-GFP strain, flow cytometry GFP, 3 h; 100% = DMSO control level. GFP response vs DMSO, % at 10 µM. 0.51% of 330,000 active. AID 2016;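 active = GFP response versus DMSO above a set limit, roughly screen mean plus 3 SD, cut at about 180% in these data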;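 also: median GFP fluorescence of the barcode-gated MEP2-GFP cells per well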
CIT2 TOR yeast: yeast TOR pathway CIT2-GFP modulation; 0.065% of 320,000 active; AID 2029; S. cerevisiae CIT2-GFP strain, flow cytometry, 3 h; 100 means same as DMSO wells; GFP response vs DMSO, % at 10 µM;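 active = GFP response relative to DMSO above a set limit, near the screen mean plus 3 SD, cut at about 150% in these data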;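 also: ratio of well median GFP fluorescence to mean of DMSO wells on the plate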
RPL19A TOR yeast: yeast TOR pathway RPL19A-GFP modulation; S. cerevisiae RPL19A-GFP strain, flow cytometry, 3 h; active compounds read low; percent response vs DMSO, % at 10 µM; 0.3% of 330,000 active; AID 2025;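 active = percent response vs DMSO below 50%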;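 also: median channel GFP fluorescence of the barcoded RPL19A-GFP strain; lower means less RPL19A-GFP as with rapamycin TOR inhibition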
LAP4 cherry2: second confirmation of modulators of TOR reporter LAP4-GFP in yeast | AID 2621 | shares compounds with LAP4 TOR yeast | 20% of 590 active | GFP response vs DMSO, % at 10 µM | S. cerevisiae LAP4-GFP strain, flow cytometry GFP, 3 h;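 active = GFP signal as percent of the solvent control above about 150%, meaning raised reporter expression, limit read from the data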
MEP2 cherry2: reconfirmed MEP2-GFP TOR pathway modulator in yeast. 10% of 590 active. shares compounds with LAP4 TOR yeast. AID 2622. GFP response vs DMSO, % at 10 µM. S. cerevisiae MEP2-GFP strain, flow cytometry GFP, 3 h;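 active = GFP signal above 150% of the solvent control wells, that is a rise of more than half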;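 also: median channel GFP fluorescence of all gated yeast cells per well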
RPL19A GFP CP2: reconfirmed modulator of RPL19A-GFP TOR reporter in yeast. shares compounds with LAP4 TOR yeast. S. cerevisiae RPL19A-GFP strain, flow cytometry GFP, 3 h; active compounds read low; 100% means same as DMSO wells. GFP response vs DMSO, % at 10 µM. 3% of 590 active. AID 2623;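 active = under 65% GFP response relative to DMSO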;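 also: median GFP channel fluorescence per well over the all cells gate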
CIT2-GFP pick2: reconfirmed modulator of CIT2-GFP TOR reporter in yeast | shares compounds with LAP4 TOR yeast | S. cerevisiae CIT2-GFP strain, flow cytometry GFP, 3 h; DMSO control wells read 100% | GFP response vs DMSO, % at 10 µM | 8% of 590 active | AID 2624;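 active = GFP response vs DMSO above about 150%, limit read from the data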;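 also: median green fluorescence per well over all gated yeast cells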
AGP1 GFP CP2: reconfirmed modulator of AGP1-GFP TOR reporter in yeast; shares compounds with LAP4 TOR yeast; S. cerevisiae AGP1-GFP strain, flow cytometry GFP, 3 h; percent response vs DMSO, % at 10 µM; 590 tested, under 10 active; AID 2643;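 active = over 150 percent of DMSO response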;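 also: median GFP channel fluorescence over all cells without mother daughter split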
s288c autofluor: counter-screen for compound autofluorescence in yeast s288c cells; shares compounds with LAP4 TOR yeast; S. cerevisiae s288c, 520 nm autofluorescence, flow cytometry, 3 h; active compounds read high; zero means same as solvent-only cells; fluorescence change (kMESF span) at 33 µM; 610 tested, under 10 active; AID 2757;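 active = fluorescence span over the dose series, or activity score, above about 33, limit read from the data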
A number is an active result; – = inactive; · = no result shown. Rows were chosen to be rich in hits. Some 1.2% of all compounds tested hit in one or more screens of this group.

SMILES	Pemphigus Ab inh	AGP1-GFP MLPCN	LAP4 TOR yeast	MEP2 TOR yeast	CIT2 TOR yeast	RPL19A TOR yeast	LAP4 cherry2	MEP2 cherry2	RPL19A GFP CP2	CIT2-GFP pick2	AGP1 GFP CP2	s288c autofluor
CC(C)C(=O)NC(=S)Nc1ccc(S(=O)(=O)NC2CCCCC2)cc1	–	–	–	–	–	–	·	·	·	·	·	·
Cc1ccc2c(=O)n3c(nc2c1)C(Cc1ccccc1)NC(=O)c1cc(Cl)ccc1-3 (configuration not stated)	·	–	–	–	–	–	·	·	·	·	·	·
COc1ccc(/C=C2/C(=O)ON=C2c2ccccc2)cc1OC	–	–	171	–	–	–	·	·	·	·	·	–
CCSc1nnc2ccc(-c3ccc(OC)c(OC)c3)nn12	–	–	–	–	151	–	–	–	–	–	–	·
CC(C)N(C(=O)COC(=O)c1ccc(Cl)c(S(N)(=O)=O)c1)C(C)C	·	–	174	–	–	–	–	–	–	–	–	·
CCOc1ccc(NC(=O)CN(C)C(=O)C2CC(=O)N(c3cccc(SC)c3)C2)cc1OCC (configuration not stated)	–	·	·	·	·	·	·	·	·	·	·	·
Cc1ccc(S(=O)(=O)/C(C#N)=C/c2c(Oc3ccc(Cl)cc3)nc3c(C)cccn3c2=O)cc1	·	–	–	384	–	–	–	–	–	–	–	·
CC(C)C1N=C2c3ccccc3N=C(SCC(=O)NCCc3ccc(S(N)(=O)=O)cc3)N2C1=O (configuration not stated)	–	–	–	–	–	–	·	·	·	·	·	·
C=CC[C@@H](CC(=O)OC(C)(C)C)C(=O)OC[C@@H]1CCCN1C(=O)[C@@H](CC=C)CC(=O)N[C@H](CO)Cc1ccccc1	–	–	197.9	–	–	–	–	–	–	–	–	·
COc1ccc(NC(=O)N2CCC(C(=O)c3ccc(F)cc3)CC2)cc1	–	–	400.5	–	–	–	–	–	–	–	–	·
Cc1cc(=O)n2c3c(sc2n1)C(=O)N(Cc1ccccc1)C3=O	·	–	194.4	–	–	–	·	·	·	·	·	–
CCC(=O)Nc1ccc(NC(=S)NC(=O)c2cc3ccccc3o2)cc1	–	–	–	–	–	–	·	·	·	·	·	·
N#C/C(N=Nc1ccccc1O)=N\Nc1ccccc1O	–	–	183	–	–	–	–	–	–	–	–	·
CC1CCCC(NC(=O)COC(=O)COc2ccc(Br)cc2)C1C (configuration not stated)	–	–	–	–	–	–	·	·	·	·	·	·
Cc1ccc(N(C(=O)CNC(=O)c2ccco2)C(C(=O)NC2CCCCC2)c2cccnc2)cc1C (configuration not stated)	–	–	–	–	–	–	·	·	·	·	·	·
O=c1c2ccccc2nc(/C=C/c2ccc([N+](=O)[O-])o2)n1CCCO	–	–	193	230	179	–	300	353	–	275	–	·
Cc1ccc(S(=O)(=O)N2CCOCC2)cc1NC(=O)c1cc2c(s1)CCC2	–	–	–	–	–	–	·	·	·	·	·	·
O=C(CCc1ccc(S(=O)(=O)N2CCOCC2)cc1)Nc1nc(COc2ccccc2)cs1	–	–	–	–	–	–	·	·	·	·	·	·
Oc1c(CN2CCCCC2)cc(Br)c2cccnc12	–	–	227	–	–	–	·	·	·	·	·	–
COCCN1C(=O)/C(=C2/C(=O)N(CC(=O)Nc3ccccc3Cl)c3ccccc32)SC1=S	–	–	–	–	–	–	·	·	·	·	·	·
